Over roughly 59,000 sequences, the read-out has its median near -0.00055; the lowest 2% begin near -2. The entries come from a sample that favours the lowest values as a whole.

Drawing on PubChem BioAssay AID1159506 (National Center for Advancing Translational Sciences (NCATS), 2015), this text covers seed-corrected z-score for 37 sequences.

The assay in a line: Identification of proteins required for the processing of the EWS-FLI1 nascent transcript.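 Note: robust z of luciferase light less the median z of siRNAs with the same seed.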 Conditions: TC32 Ewing sarcoma NR0B1-luc vs CMV-luc (EWS-FLI1 target promoter against control promoter), 48 h; screened at 20 nM (by protocol). The procedure: Ewing sarcoma (ES) cells depend on the EWS-FLI1 fusion transcription factor for cell survival. Using an assay of EWS-FLI1 activity and genome-wide siRNA screening we have identified proteins required for the processing of the EWS-FLI1 nascent transcript. Parallel genome-wide siRNA-mediated RNAi screens were conducted in Ewing sarcoma TC32 cell lines expressing a luciferase (luc) reporter protein driven by either the promoter of the EWS-FLI1 target gene NR0B1 (TC32-NR0B1-luc) or the CMV promoter (TC32-CMV-luc). Luciferase activity was assessed 48 hours post siRNA-transfection.
Twenty microl of serum-free media containing Lipofectamine RNAiMax (0.05 microl) was added to wells containing siRNA (0.8 pmol). Lipid and siRNA were allowed to complex for 45 min at ambient temperature before addition of 600 cells in RPMI-1640, 20% FBS to yield final transfection mixtures containing 20 nM siRNA in RPMI-1640, 10% FBS. Luciferase expression was measured using OneGlo (Promega, Madison, WI). The genome-wide screening campaign was conducted using Ambion's human genome library version 4.1 (Ambion, Austin TX). This library targets approximately 21000 human genes, three siRNAs per gene. Each siRNA is arrayed in an individual well of a 384-well plate. Parallel transfections were conducted in TC32-NR0B1-luc and TC32-CMV-luc cell lines and luciferase expression (OneGlo, Promega) was assayed 48 h later on a PerkinElmer Envision 2104 Multilabel plate reader (PerkinElmer, Waltham, MA). Qiagen's AllStars Negative control was incorporated on all screening plates for normalization (16 wells per plate). Qiagen, Germantown, MDsiGL4 was incorporated as a positive transfection control (16 wells per plate) on all plates. […] The raw luciferase data for the NR0B1- and CMV-luc screens were normalized and z-score-MAD transformed using standard methods (Chung et al., 2008). The miRNA-like seed sequence of every siRNA was determined and the median z-score for all siRNA sequences with the same seed sequence was calculated. This z-score was subtracted from the z-score associated with each siRNA with that seed sequence to generate a seed-adjusted z-score value (Z) that was used when the results for the three siRNAs corresponding to each gene were compared (Marine et al., 2012)
In the case of UAGAAUCCCACUGCGAUGC against TTYH3, the seed-corrected z-score is -0.966. As for UCUGUUAAUGCUAUUCUCC against C2orf61, the figure is 0.146. The sequence UUCAAAAACCACGAUGUUG against CLDN8 registered a seed-corrected z-score of 0.491. As for AGUCUGAAUACCAUCCUUC against GATA1, the figure is -0.386.

UUCUGAUCCUGGAUGUUGC against R3HDM1: the seed-corrected z-score turned out to be 0.205.

As to UCUUUUUGUAGGUCUCUGC against RCN3, the seed-corrected z-score is -3.02. The value for UAGACUACCGGCUUCUUGC against CTRC was -0.112.

UUCAUUAUGUGGAACAUAC against CYP19A1 had a seed-corrected z-score of -1.02. Sequence AAAGGAGUCAGAUUCAUGC against GPATCH2L returned a seed-corrected z-score of 0.347. UUUGCCUCUUUCCUCAACC against ZBTB16 returned a seed-corrected z-score of -2.32. Turning to UUCUUUUCCAGGUACGUGA against CCDC105, the seed-corrected z-score came to -0.394. The value for UGUUGUACAACGAUAGCCU against RELL1 was -0.595; that for UCUUCGUAGAUGACAUUCC against ERO1A was 0.442.

In turn, AAAGUUUUCCCUUAUGAUG against MYADML2 had a seed-corrected z-score of 0.381. As for UAUCCGAUCACCACUCUCC against MYOM3, the figure is -0.29; as for UCUGCACUUGUCAAUAUCC against MED10, -0.53; as for AUCGCUAAGACGGUGAUCC against EIF4ENIF1, -0.0436. The value for AUCCAGUUCACGUAGGCAG against TPSG1 was -2.87; that for UUGGAACAUAUUGGGAUCG against DDN was -0.0544; that for UGACGUGACAAGCUGAAUG against ALYREF was -0.554. ACGGAUUCUAGUUUAGAUG against KIAA0232 showed a seed-corrected z-score of 2.72. As for UCUGCUGAUAGCAAUGGGC against ZNF512B, the figure is -2.13; as for UUCCUUUCCACUGCCGUGU against CHRAC1, 0.0577. The value for UAAGCAGCUUGUAUUGCUC against KIAA0513 was 0.461; that for UAUUAUUGAUGCGACAUCC against CNGB3 was 0.631. AUAGGUGCAAGGCUUGUGC against C1orf56 yielded a seed-corrected z-score of -2.01.

UAAGGUGUGAACUAUAAGG against ZNF267 showed a seed-corrected z-score of -0.0939.

In the case of AAUCUAAUAGGAUUUGUUA against CTBP2, the seed-corrected z-score was -0.167. As for UGGGAUCUAACUCCUUAGC against IFT172, the figure is -2.76.

AAAAGACAUACAUGAAGAC against GJB1 showed a seed-corrected z-score of -0.779. As for AUUAGAACUACAGCUCUCG against LOC648999, the figure is 0.638.

ACGGUUUCAAUAUCUAACG against FAM160B1 had a seed-corrected z-score of -14.4. The value for UCCAUGACAAUGUCCACUC against VAT1 was -0.662; that for UUCAUUAUUAUCUCAGGAG against RFC3 was -1.02. On to AAAACUACCGUUUGUGCAU against RPS27, for which the seed-corrected z-score was determined as 0.994. The value for UUCGUGUUUUGAAUCUUGG against B4GALT2 was 1.23; that for GAUGGAGGUGCCAUGGUUG against ZSWIM3 was -0.304.
